Reference: PubChem BioAssay AID1159580 (chemical genetic matrix, 2015)
The whole screen tested about 5,500 compounds, of which about 2,000 (36%) were called active. Not shown: some 18% with an inconclusive outcome. No stated cut-off is given here; in the data, active means normalized growth mostly below about 0.91 (no sharp cut-off); inconclusive means no clear call, values can overlap the other calls; inactive means mostly above about 0.92. The list shows a part of the results.

Assay: chemical genetic growth profiling, strain panel (AID 1159580);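 further: tested at 20 µM; growth read once vehicle control cultures reached saturation at 30 °C; 1 = growth at the plate median or of vehicle wells; lower values mean less growth of the strain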
Details: growth OD
[1] = S. cerevisiae deletion strains, locus YDL101C, strain DUN1, hits give low values
[2] = S. cerevisiae deletion strains, locus YHR030C, strain SLT2, hits give low values

Measured: normalized growth

CCOC(=O)N/N=C\c1cc(Cl)cc(Cl)c1O
inactive: S. cerevisiae deletion strains, locus YAR019C, strain CDC15, hits give low values 0.948 | S. cerevisiae deletion strains, locus YBL105C, strain PKC1, hits give low values 0.95 | S. cerevisiae deletion strains, locus YBR135W, strain CKS1, hits give low values 0.928 | S. cerevisiae deletion strains, locus YBR136W, strain MEC1, hits give low values 0.951 | S. cerevisiae deletion strains, locus YBR160W, strain CDC28, hits give low values 0.938 | S. cerevisiae deletion strains, locus YDL017W, strain CDC7, hits give low values 0.941 | S. cerevisiae deletion strains, locus YDL028C, strain MPS1, hits give low values 0.942 | [1] 0.95 | S. cerevisiae deletion strains, locus YDL108W, strain KIN28, hits give low values 0.935 | S. cerevisiae deletion strains, locus YDL132W, strain cdc53, hits give low values 0.914 | S. cerevisiae deletion strains, locus YDL214C, strain PRR2, hits give low values 0.824 | S. cerevisiae deletion strains, locus YDR052C, strain DBF4, hits give low values 0.946 | S. cerevisiae deletion strains, locus YDR054C, strain cdc34, hits give low values 0.928 | S. cerevisiae deletion strains, locus YDR226W, strain ADK1, hits give low values 0.926 | S. cerevisiae deletion strains, locus YDR477W, strain SNF1, hits give low values 0.741 | S. cerevisiae deletion strains, locus YER123W, strain YCK3, hits give low values 0.765 | S. cerevisiae deletion strains, locus YER133W, strain GLC7, hits give low values 0.828 | S. cerevisiae deletion strains, locus YFL009W, strain cdc4, hits give low values 0.94 | S. cerevisiae deletion strains, locus YFL029C, strain CAK1, hits give low values 0.931 | S. cerevisiae deletion strains, locus YFR003C, strain YPI1, hits give low values 0.942 | S. cerevisiae deletion strains, locus YFR019W, strain FAB1, hits give low values 0.87 | S. cerevisiae deletion strains, locus YFR028C, strain CDC14, hits give low values 0.938 | S. cerevisiae deletion strains, locus YGR040W, strain KSS1, hits give low values 0.737 | S. cerevisiae deletion strains, locus YGR052W, strain FMP48, hits give low values 0.665 | S. cerevisiae deletion strains, locus YHR079C, strain IRE1, hits give low values 0.626 | S. cerevisiae deletion strains, locus YHR082C, strain KSP1, hits give low values 0.655 | S. cerevisiae deletion strains, locus YHR205W, strain SCH9, hits give low values 0.586 | S. cerevisiae deletion strains, locus YIL147C, strain SLN1, hits give low values 0.943 | S. cerevisiae deletion strains, locus YJL095W, strain BCK1, hits give low values 0.535 | S. cerevisiae deletion strains, locus YJL128C, strain PBS2, hits give low values 0.877 | S. cerevisiae deletion strains, locus YJL157C, strain FAR1, hits give low values 0.785 | S. cerevisiae deletion strains, locus YJR016C, strain ILV3, hits give low values 0.935 | S. cerevisiae deletion strains, locus YJR066W, strain TOR1 (second series), hits give low values 0.743 | S. cerevisiae deletion strains, locus YKL067W, strain YNK1, hits give low values 0.814 | S. cerevisiae deletion strains, locus YKL101W, strain HSL1, hits give low values 0.74 | S. cerevisiae deletion strains, locus YKL193C, strain SDS22, hits give low values 0.932 | S. cerevisiae deletion strains, locus YKL203C, strain TOR2, hits give low values 0.756 | S. cerevisiae deletion strains, locus YML070W, strain DAK1, hits give low values 0.789 | S. cerevisiae deletion strains, locus YMR001C, strain CDC5, hits give low values 0.948 | S. cerevisiae deletion strains, locus YMR277W, strain FCP1, hits give low values 0.936 | S. cerevisiae deletion strains, locus YNL006W, strain LST8, hits give low values 0.956 | S. cerevisiae deletion strains, locus YNL161W, strain CBK1, hits give low values 0.947 | S. cerevisiae deletion strains, locus YNL207W, strain RIO2, hits give low values 0.931 | S. cerevisiae deletion strains, locus YNL222W, strain SSU72, hits give low values 0.934 | S. cerevisiae deletion strains, locus YOL078W, strain AVO1, hits give low values 0.94 | S. cerevisiae deletion strains, locus YOL136C, strain PFK27, hits give low values 0.784 | S. cerevisiae deletion strains, locus YOR119C, strain RIO1, hits give low values 0.729 | S. cerevisiae deletion strains, locus YOR231W, strain MKK1, hits give low values 0.69 | S. cerevisiae deletion strains, locus YOR329C, strain SCD5, hits give low values 0.943 | S. cerevisiae deletion strains, locus YPL031C, strain PHO85, hits give low values 0.747 | S. cerevisiae deletion strains, locus YPL204W, strain HRR25, hits give low values 0.706 | S. cerevisiae deletion strains, locus YPL209C, strain IPL1, hits give low values 0.944 | S. cerevisiae deletion strains, locus YPR025C, strain CCL1, hits give low values 0.934 | S. cerevisiae deletion strains, locus YPR106W, strain ISR1, hits give low values 0.918 | S. cerevisiae deletion strains, locus YPR111W, strain DBF20, hits give low values 0.92 | S. cerevisiae deletion strains, strain NNK1, hits give low values 0.92 | S. cerevisiae deletion strains, strain TSCII, hits give low values 0.952
active: S. cerevisiae deletion strains, locus YGR092W, strain DBF2, hits give low values 0.251 | [2] 0.512 | S. cerevisiae deletion strains, locus YJR066W, strain TOR1, hits give low values 0.473 | S. cerevisiae deletion strains, locus YKL048C, strain ELM1, hits give low values 0.72 | S. cerevisiae deletion strains, locus YLR113W, strain HOG1, hits give low values 0.67 | S. cerevisiae deletion strains, locus YLR133W, strain CKI1, hits give low values 0.727 | S. cerevisiae deletion strains, locus YLR403W, strain SFP1, hits give low values 0.425 | S. cerevisiae deletion strains, locus YMR205C, strain PFK2 (second series), hits give low values 0.714 | S. cerevisiae deletion strains, locus YNL020C, strain ARK1, hits give low values 0.679 | S. cerevisiae deletion strains, locus YNL183C, strain NPR1, hits give low values 0.556 | S. cerevisiae deletion strains, locus YNL307C, strain MCK1 (second series), hits give low values 0.621 | S. cerevisiae deletion strains, locus YOR061W, strain CKA2, hits give low values 0.471 | S. cerevisiae deletion strains, locus YPL153C, strain RAD53, hits give low values 0.67 | S. cerevisiae deletion strains, locus YPL256C, strain CLN2, hits give low values 0.641

CCOC(=O)N/N=C\c1ccccc1OCC
inactive: S. cerevisiae deletion strains, locus YAL013W, strain DEP1, hits give low values 1.02 | S. cerevisiae deletion strains, locus YBR229C, strain ROT2, hits give low values 0.998 | S. cerevisiae deletion strains, locus YCL061C, strain MRC1, hits give low values 1.02 | [1] 1.01 | S. cerevisiae deletion strains, locus YDL134C, strain PPH21, hits give low values 1.02 | S. cerevisiae deletion strains, locus YDR150W, strain NUM1, hits give low values 0.923 | S. cerevisiae deletion strains, locus YEL061C, strain CIN8, hits give low values 1.02 | S. cerevisiae deletion strains, locus YGR078C, strain PAC10, hits give low values 1 | S. cerevisiae deletion strains, locus YGR229C, strain SMI1, hits give low values 1.01 | [2] 1.02 | S. cerevisiae deletion strains, locus YHR087W, strain rtc3, hits give low values 0.992 | S. cerevisiae deletion strains, locus YJR043C, strain POL32, hits give low values 1.02 | S. cerevisiae deletion strains, locus YJR075W, strain HOC1, hits give low values 0.985 | S. cerevisiae deletion strains, locus YKL190W, strain CNB1, hits give low values 1 | S. cerevisiae deletion strains, locus YLR039C, strain RIC1, hits give low values 0.931 | S. cerevisiae deletion strains, locus YLR058C, strain SHM2 (second series), hits give low values 0.995 | S. cerevisiae deletion strains, locus YLR085C, strain ARP6, hits give low values 1.04 | S. cerevisiae deletion strains, locus YLR262C, strain YPT6, hits give low values 0.917 | S. cerevisiae deletion strains, locus YML094W, strain GIM5, hits give low values 1.02 | S. cerevisiae deletion strains, locus YMR219W, strain ESC1, hits give low values 0.997 | S. cerevisiae deletion strains, locus YMR263W, strain SAP30, hits give low values 1.03 | S. cerevisiae deletion strains, locus YNL128W, strain TEP1, hits give low values 1.01 | S. cerevisiae deletion strains, locus YNL153C, strain GIM3, hits give low values 1.02 | S. cerevisiae deletion strains, locus YNL298W, strain CLA4 (second series), hits give low values 1.03 | S. cerevisiae deletion strains, locus YNL322C, strain KRE1, hits give low values 1 | S. cerevisiae deletion strains, locus YNR030W, strain Alg12, hits give low values 1.02 | S. cerevisiae deletion strains, locus YOL006C, strain TOP1, hits give low values 1.06 | S. cerevisiae deletion strains, locus YPL055C, strain LGE1, hits give low values 0.98 | S. cerevisiae deletion strains, locus YPL241C, strain CIN2, hits give low values 1.02 | S. cerevisiae deletion strains, locus YPR135W, strain CTF4, hits give low values 1.03 | S. cerevisiae strains, strain wild type, hits give low values 1.01
